# Shown are actives, neighbours in structure and some others; about 0.52% of the full set was active somewhere.
# Sa growth inh – blocks Staphylococcus aureus growth; relative growth, % (no concentration beside the values); S. aureus RN4220 growth, OD600, 20 h, 42 °C; hits give low values; hit rate 0.53% among 170,000;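 active = relative growth at most 50% at the other temperature and 20+ points below 30 °C, or under 10% at both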
# S aureus helic – S. aureus DNA helicase inhibition; inhibition, % (test concentration not listed); hit rate 0.05% among 120,000; purified S. aureus helicase, fluorescence unwinding assay; AID 485395; in the data active = inhibition above about 25%, passing the limit was not always enough;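 note: 0% = mean of negative control wells and 100% = mean of positive control wells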
# * = called active by the depositor; . = no result shown.
SMILES,Sa growth inh,S aureus helic
CCN(CC)CCCNc1nc2cc(OC)c(OC)cc2c2nc(-c3ccccc3)nn12,104.4,74.0*
Cc1ccc(N2C(=O)C(CC(=O)Nc3ccccc3)N(Cc3ccc4c(c3)OCO4)C2=O)cc1 (stereo not drawn),106.8,16.0
N#C/C(=N\Nc1cc(C(=O)O)cc(C(=O)O)c1)C(=O)c1ccccc1,94.2,-3.0
CN(C)C=Nc1c(C#N)c2n(c1C(=O)c1ccc(Br)cc1)CCC2,101.6,-13.0
CCOc1nnc(NS(=O)(=O)c2ccc(N=Cc3ccccc3O)cc2)s1,7.8*,13.0
COC(=O)C1=C(C)NC(=O)C1(NS(=O)(=O)c1ccc(C)cc1)C(F)(F)F (stereo not drawn),72.3,4.0
CCCCC(=O)OC1=C(C(=O)c2ccccc2)N(CCC)S(=O)(=O)c2ccccc21,4.0*,.
c1ccc(-c2nc3ccccn3c2NC2CCCC2)nc1,-0.1*,5.0
O=S(c1c(F)c(F)c(F)c(F)c1F)c1c(F)c(F)c(F)c(F)c1F,0.7*,21.0
CCn1cc(C(=O)O)c(=O)c2cc(F)c(N3CCN(C(=S)NC)CC3)cc21,64.3,10.0
CN(CCOc1ccccc1)CCOc1ccccc1,118.2,-11.0
COc1ccc(C2=Nn3c([n+](C)c4ccccc43)SC2)cc1,1.4*,22.0
COC(=O)c1ccc(-c2ccco2)n1CC(=O)NC(C)c1ccccc1 (stereo not drawn),100.7,20.0
COC(=O)c1sc(N2CCCC2)c(C#N)c1-c1cccs1,102.8,.
Cc1cccc(-n2nnnc2S(C)(=O)=O)c1,-0.6*,.
CC1=NN(c2cccc(SC(F)F)c2)C(=O)C1,57.2,7.0
COC(=O)c1cc(-c2cccs2)nc2c1c(C)nn2-c1ccccc1,100.7,0.0
CCCC(CCC)C(=O)Nc1cccc(-c2nc3ccccc3[nH]2)c1,125.6,18.0
O=C(NC(=O)c1ccccc1O)c1cccs1,130.6,.
O=C(N/N=C/c1ccccc1)Nc1ccccc1,83.9,6.0
O=S(=O)(N=C1SCCS1)c1ccccc1,.,-12.0
COC(=O)c1ccccc1NC(=O)CSc1nc2c(c(=O)[nH]1)CCCC2,112.4,3.0
COc1cc(C(=O)N=C2C(C)=CC(=O)C=C2C)cc(OC)c1OC,-0.6*,1.0
O=C(NCCN1CCCCCC1)c1cnc2sc(N3CCOCC3)nn2c1=O,89.0,-17.0
Cc1cccc(C)c1-n1nnnc1S(=O)(=O)Cc1ccccc1Cl,96.2,-3.0
SMILES,Sa growth inh,S aureus helic
Cc1ccc(C)c([C@H]2[C@H](C(=O)c3ccccc3)N3c4ccccc4C=CC3C2(C#N)C#N)c1 (stereo partly drawn),56.4,-6.0
Fc1ccc(Nc2nc3ccccc3nc2Nc2ccc(F)cc2)cc1,-0.4*,6.0
CCCCNC(=S)Nc1ccc(OC)cc1,110.3,-9.0
COc1cccc(C(c2cc3c(cc2O)OCO3)N2CCCC2)c1O (stereo not drawn),1.2*,1.0
CC1CCN(C(=O)CSc2n[nH]c(-c3ccccc3)n2)CC1,103.0,-11.0
COc1nc(OCC#N)nc(N(C)C)n1,96.4,4.0
O=c1[nH]c(-c2ccccc2)cs1,90.3,-15.0
O=C1/C(=C/c2cccnc2)c2ccccc2N1c1ccccc1,8.4*,14.0
CC(C)c1ccc(S(=O)(=O)/N=C2/C=C(Sc3ncn[nH]3)C(=O)c3ccccc32)cc1,1.2*,16.0
CCc1ccccc1NC(=O)N1CCCC1C(=O)O (stereo not drawn),95.2,9.0
O=c1oc2cc(Cl)c(O)c(Cl)c2s1,59.7,30.0
O=C1c2ccccc2S(=O)(=O)N1CCSc1nncn1-c1ccccc1,75.2,1.0
Cc1ccc(N(C(=O)Cn2nnc3ccccc32)C(C(=O)NCc2ccco2)c2cccnc2)cc1C (stereo not drawn),123.7,20.0
CCOc1ccccc1CNC(=O)CCC(=O)N1CC(C)Oc2ccc(Cl)cc21 (stereo not drawn),120.8,0.0
O=C1c2ccccc2C(=O)N1c1nccs1,82.7,-8.0
CC(C)c1nnc(NC(=O)c2nc(S(=O)(=O)Cc3ccccc3)ncc2Cl)s1,7.3*,.
COc1cccc(OC)c1Cn1nnc2c(=O)[nH]c(C3CCN(C(=O)c4ccccc4)CC3)nc21,10.8,.
Cc1ccc(NC(=O)C(c2ccccc2)N2CCCN(S(=O)(=O)c3c(C)noc3C)CC2)cc1 (stereo not drawn),114.5,-6.0
O=S(=O)(Nc1ccc(Cl)cc1OC(F)(F)F)C(F)(F)F,9.5*,19.0
CC1CC(C)CN(C(=O)COC(=O)c2cc(Cl)cc(Cl)c2)C1 (stereo not drawn),110.2,12.0
N#Cc1cc2c(nc1SCC(=O)Nc1ccc(S(=O)(=O)Nc3ncccn3)cc1)CCC2,96.8,3.0
O=c1cc(O)sc2ccccc12,56.7,0.0
Cc1cc(OCCCCCn2ccnc2)cc(C)c1Cl,-0.9*,31.0
N#C[C@@H]1C[C@@](C#N)(C(=O)c2ccccc2)[C@H]2C=Cc3ccccc3N12,5.3*,-2.0
Oc1cccc(N=Cc2cc(Br)ccc2O)c1,32.2*,-10.0
SMILES,Sa growth inh,S aureus helic
CC1=NN(c2nc3ccccc3s2)C(=O)C1CCC(C)C (stereo not drawn),1.9*,-3.0
CCOc1ccc(Cn2nnc3c(=O)[nH]c(C4CCN(C(=O)c5ccccc5)CC4)nc32)cc1,-0.3*,.
CC(C)(O)C1Cc2cc(/C=C/C(=O)O)c(O)cc2O1 (stereo not drawn),65.2,6.0
COc1ccccc1C(CC(=O)N1CCCC1)c1ccc2c(c1)OCO2 (stereo not drawn),92.3,1.0
CC(C)Sc1ncc(Cl)c(C(=O)Nc2nnc(C(C)C)s2)n1,97.3,.
N#Cc1ccc(OCC(=O)NCCCc2ccccc2)cc1,109.0,-10.0
Cc1onc(-c2ccccc2)c1C(=O)NC12CC3CC(CC(C3)C1)C2,93.3,-7.0
CC(C)(C)OC(=O)N1CCCC1C(=O)Oc1ccc2c(=O)c(-c3ccc4c(c3)OCCO4)coc2c1 (stereo not drawn),117.1,-5.0
O=C(OCc1ccccc1Cl)c1ccc2c(=O)n3c(nc2c1)CCC3,83.5,14.0
N#CSc1sc(N)nc1-c1ccccc1,0.1*,19.0
CC(C)n1c(=S)[nH]c2scc(-c3cccs3)c2c1=O,3.9*,9.0
CN(C)c1ccc(C2N(Cc3ccccc3)CCN2Cc2ccccc2)cc1,86.7,3.0
CC(C)(Oc1ccc(Cl)cc1)C(=O)Nc1nnc(C(F)(F)F)s1,-1.1*,32.0
CN=Cc1cc(-c2ccccc2)n(C)c1S,75.0,9.0
Cc1nc2c(C(=O)NCc3ccccc3)c[nH]n2c(=O)c1Cl,93.6,6.0
COC(=O)c1c[nH]n2c(=O)cc(C3CCNCC3)nc12,93.0,-20.0
Nc1ccc(S(=O)(=O)C(F)F)cc1,101.5,-9.0
CN(C)c1ccc(/C=C2\CCC(C3CCCC3)C2=O)cc1 (stereo not drawn),95.1,3.0
Cc1ccc(C(C)C)c(OCCn2ccnc2)c1,58.7,-19.0
O=S(=O)(NC1CCSC1)c1ccc(Cl)cc1 (stereo not drawn),87.4,.
O=[n+]1cc(-c2cccc(C(F)(F)F)c2)n([O-])c2c1CCC2,91.9,13.0
CC(NC(=O)Nc1cccc(C(F)(F)F)c1)c1nc2ccccc2[nH]1 (stereo not drawn),0.5*,-6.0
Cc1cc(C)cc(Nc2nc3cc(Cl)c(Cl)cc3nc2-n2nc(C)cc2C)c1,104.1,.
c1ccc2c(OCCCCCn3ccnc3)cccc2c1,-0.5*,3.0
CC1(C)S[C@@H]2[C@H](NC(=O)[C@H](NC(=O)N3CCNC3=O)c3ccccc3)C(=O)N2C1C(=O)O (stereo partly drawn),-1.3*,.
O=C(c1cccc(Cl)c1)N1CCC(c2nc3c(nnn3Cc3ccc(F)cc3F)c(=O)[nH]2)CC1,0.2*,.
Cc1cc(C)cc(Nc2cc(C)nc(-n3nc(C)cc3C)n2)c1,-0.7*,12.0
CCc1c(C)sc2c1CCN(Cc1ccccc1C#N)C2c1ccccc1 (stereo not drawn),97.9,.
